The text below walks through data of PubChem BioAssay (NCI).

Compounds without any hit were thinned out: in the full panel of roughly 83,000, 20% have a hit.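 96-well plates, one dose, 48 hours. Percent growth reported; active if below 10.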 Unmarked numbers belong to inactive results. Activity calls are given as the source filed them.

Experiment in all cases: NCI-60 one-dose screen, 48 h (100 = growth as untreated, 0 = no growth, -100 = all killed)
One assay relates to SK-MEL-2 melanoma. The settings on record: 10 µM unless noted.
A further assay deals with EKVX NSCLC. The settings on record: 10 µM unless noted.
The next assay concerns SN12C renal. The settings on record: 10 µM unless noted.
For the next assay, the system named is UO-31 renal. As to conditions: 10 µM unless noted.
The next assay relates to ACHN renal. The settings on record: 10 µM unless noted.
A further assay has as its system CAKI-1 renal. The settings on record: 10 µM unless noted.
In another assay the test system is A498 renal. As to conditions: 10 µM unless noted.
The next assay relates to CCRF-CEM leukemia. The settings on record: 10 µM unless noted.
A further assay relates to MOLT-4 leukemia. As to conditions: 10 µM unless noted.
Another assay relates to SR leukemia. The settings on record: 10 µM unless noted.
Another assay deals with RPMI-8226 leukemia. As to conditions: 10 µM unless noted.
Another assay relates to OVCAR-8 ovarian. As to conditions: 10 µM unless noted.
In the next assay the test system is OVCAR-5 ovarian. The settings on record: 10 µM unless noted.
Another assay concerns OVCAR-4 ovarian. The settings on record: 10 µM.
For the next assay, the system named is SK-OV-3 ovarian. As to conditions: 10 µM unless noted.
For the next assay, the system named is IGROV1 ovarian. As to conditions: 10 µM unless noted.
The subject of the next assay is OVCAR-3 ovarian. The settings on record: 10 µM unless noted.
In another assay the test system is NCI/ADR-RES ovarian. As to conditions: 10 µM unless noted.
Another assay relates to HS 578T breast. The settings on record: 10 µM unless noted.
The next assay concerns TK-10 renal. As to conditions: 10 µM unless noted.

Consider `CC(=O)CC(=O)SC1=NCCS1`, for which the growth with SK-MEL-2 melanoma was 131%; in the assay with EKVX NSCLC, 111%; in the assay with SN12C renal, 108%; in the assay on UO-31 renal, 98.9%; with ACHN renal it was 108%; with CAKI-1 renal, 97.2%. In addition, the growth in the assay on A498 renal is 121%; with CCRF-CEM leukemia it was 87.2%; in the assay on MOLT-4 leukemia it was 98.8%; in the assay with SR leukemia, 102%; in the assay on RPMI-8226 leukemia it was 98.1%; in the assay with OVCAR-8 ovarian, 99.3%. The growth was 117% with OVCAR-5 ovarian; 109% in the assay with OVCAR-4 ovarian; 112% in the assay on SK-OV-3 ovarian; 140% in the assay with IGROV1 ovarian; 113% in the assay with OVCAR-3 ovarian; 113% in the assay with NCI/ADR-RES ovarian.
As for `NC(=O)CC1C=CCC1` (centres undefined), the growth in the assay with SK-MEL-2 melanoma was 105%; in the assay on EKVX NSCLC, 105%; in the assay on SN12C renal it was 99.4%; in the assay with UO-31 renal, 91.5%; with ACHN renal, 100%; in the assay with CAKI-1 renal it was 99.2%. The growth is 97.1% in the assay with A498 renal; 82.4% with CCRF-CEM leukemia; 95.6% in the assay on MOLT-4 leukemia; 106% in the assay with SR leukemia; 96.5% in the assay on RPMI-8226 leukemia; 84.7% in the assay with OVCAR-8 ovarian. Also, the growth with OVCAR-5 ovarian was 96.7%; in the assay on SK-OV-3 ovarian, 105%; with IGROV1 ovarian, 107%; with OVCAR-3 ovarian, 111%; with HS 578T breast, 110%; with NCI/ADR-RES ovarian, 109%.
In the case of `COc1cc2c(c(OC)c1)C1c3cc(OC)ccc3NC(=O)N1CC2` (centres undefined), the growth in the assay on SK-MEL-2 melanoma was 45.5%; in the assay on EKVX NSCLC, 91.9%; in the assay with SN12C renal, 88.5%; in the assay on UO-31 renal, 78.5%; in the assay on ACHN renal, 100%; in the assay with CAKI-1 renal, 77.8%. For the same compound, the growth was 74.7% with A498 renal; 88.2% in the assay on CCRF-CEM leukemia; 72.9% in the assay on MOLT-4 leukemia; 24% in the assay with SR leukemia; 81.9% in the assay with RPMI-8226 leukemia; 95.1% in the assay with OVCAR-8 ovarian. Besides, the growth was 93.7% in the assay on OVCAR-5 ovarian; 93.1% in the assay with SK-OV-3 ovarian; 80.2% with IGROV1 ovarian; 81.9% in the assay with OVCAR-3 ovarian; 90.2% in the assay with HS 578T breast.
In the case of `CC(=O)n1cc(C=O)c2ccccc21`, the growth in the assay with SK-MEL-2 melanoma is 97.9%; in the assay with EKVX NSCLC it was 109%; in the assay on SN12C renal it was 97.7%; in the assay with TK-10 renal it was 100%; in the assay on ACHN renal it was 106%; with CAKI-1 renal, 100%. Moreover, the growth in the assay on A498 renal is 113%; with CCRF-CEM leukemia it was 80.9%; in the assay on MOLT-4 leukemia, 91%; in the assay with SR leukemia, 97.3%; with RPMI-8226 leukemia, 97.6%; in the assay with OVCAR-8 ovarian, 86.7%. Further, the growth was 104% in the assay on OVCAR-5 ovarian; 116% in the assay with SK-OV-3 ovarian; 112% in the assay on IGROV1 ovarian; 104% with OVCAR-3 ovarian; 104% with HS 578T breast; 96.4% in the assay on NCI/ADR-RES ovarian.
Turning to `NC1=NC(=O)NC1(c1ccccc1)c1ccccc1`, the growth was 68.2% in the assay on SK-MEL-2 melanoma; 111% in the assay on EKVX NSCLC; 88.1% with SN12C renal; 92% in the assay on TK-10 renal; 95.8% in the assay with ACHN renal; 94.6% in the assay on CAKI-1 renal. For the same compound, the growth in the assay on A498 renal is 87.6%; in the assay on CCRF-CEM leukemia, 86.2%; in the assay with MOLT-4 leukemia, 87.6%; in the assay on SR leukemia, 97.9%; with RPMI-8226 leukemia it was 94.3%; in the assay on OVCAR-8 ovarian, 97.7%. Moreover, the growth with OVCAR-5 ovarian was 83.2%; in the assay with OVCAR-4 ovarian, 105%; in the assay on SK-OV-3 ovarian, 92.7%; with OVCAR-3 ovarian, 105%; with HS 578T breast, 98.3%; in the assay on NCI/ADR-RES ovarian, 106%.
Consider `COc1ccc(CC(C#N)c2ccc(Cl)cc2)cc1` (centres undefined), for which the growth was 80% with SK-MEL-2 melanoma; 90% in the assay on EKVX NSCLC; 99.7% with SN12C renal; 109% in the assay with TK-10 renal; 102% with ACHN renal; 68.9% in the assay with CAKI-1 renal. Further, the growth is 49.7% with A498 renal; 76.5% with CCRF-CEM leukemia; 72.7% with MOLT-4 leukemia; 36.3% in the assay on SR leukemia; 85% with RPMI-8226 leukemia; 99% with OVCAR-8 ovarian. Besides, the growth is 82.9% in the assay on OVCAR-5 ovarian; 103% in the assay with OVCAR-4 ovarian; 89.3% in the assay with SK-OV-3 ovarian; 68.8% in the assay with IGROV1 ovarian; 77.2% in the assay with OVCAR-3 ovarian; 42.5% in the assay on NCI/ADR-RES ovarian.
For the compound `Cc1ccc(C2=C/C(=C/c3ccc(Br)cc3)C(=O)N2CCc2ccc(S(N)(=O)=O)cc2)cc1`, the growth in the assay with SK-MEL-2 melanoma was 98.6%; with EKVX NSCLC, 92.8%; in the assay on SN12C renal, 95.9%; in the assay on TK-10 renal, 110%; in the assay on ACHN renal, 97.7%; in the assay with CAKI-1 renal it was 65%. Also, the growth was 78.5% in the assay with A498 renal; 104% in the assay with CCRF-CEM leukemia; 82.1% in the assay on MOLT-4 leukemia; 87.2% in the assay with SR leukemia; 96.1% with RPMI-8226 leukemia; 95.7% with OVCAR-8 ovarian. Besides, the growth in the assay on OVCAR-5 ovarian is 97.2%; in the assay on OVCAR-4 ovarian, 91.5%; in the assay with IGROV1 ovarian, 85.5%; in the assay on OVCAR-3 ovarian, 104%; in the assay with HS 578T breast, 93.4%; in the assay with NCI/ADR-RES ovarian, 89.1%.
Take `O=C(NCc1ccc(Cn2c(=O)sn(-c3ccccc3)c2=O)cc1)OCc1ccc2c(Br)cc(Br)c(O)c2n1`: the growth in the assay on SK-MEL-2 melanoma was -52.4% (active); in the assay with EKVX NSCLC it was -92.3% (active); in the assay on SN12C renal it was -61.4% (active); with TK-10 renal, -90.5% (active); in the assay on ACHN renal, -100% (active); with CAKI-1 renal it was -74.9% (active). For the same compound, the growth in the assay with A498 renal is -41.6% (active); in the assay on CCRF-CEM leukemia it was 4.61% (active); with MOLT-4 leukemia it was 2% (active); in the assay on SR leukemia it was 4.62% (active); in the assay on RPMI-8226 leukemia, -17.7% (active); in the assay with OVCAR-8 ovarian it was 0.865% (active). Further, the growth in the assay on OVCAR-5 ovarian was -62.7% (active); in the assay on OVCAR-4 ovarian, -52.9% (active); in the assay with SK-OV-3 ovarian, 55.2%; with IGROV1 ovarian, -80.4% (active); with OVCAR-3 ovarian, -90.9% (active); in the assay with HS 578T breast, -1.98% (active). In addition, the growth with NCI/ADR-RES ovarian is -1.25% (active).
Consider `COc1ccc(-c2ccc(NNC(=O)c3ccc(F)cc3)nn2)cc1OC`, for which the growth is 93.5% in the assay with SK-MEL-2 melanoma; 40.5% in the assay on EKVX NSCLC; 57.1% in the assay on SN12C renal; 54.8% with ACHN renal; 79.5% in the assay with CCRF-CEM leukemia; 60.2% in the assay with MOLT-4 leukemia. Also, the growth is 51% with SR leukemia; 70.7% in the assay on RPMI-8226 leukemia; 66.8% in the assay on OVCAR-8 ovarian; 50.3% in the assay with OVCAR-5 ovarian; 81.8% in the assay with OVCAR-4 ovarian; 22.1% with IGROV1 ovarian. The values for the growth in the assay with OVCAR-3 ovarian, in the assay with HS 578T breast and with NCI/ADR-RES ovarian were 78.6%, 41.1% and 65.4%, respectively.
